Compound activity deposited in PubChem BioAssay by National Center for Advancing Translational Sciences (NCATS).
SW480 rereplic: inducers of DNA re-replication in SW480 colon cancer cells; SW480 DNA re-replication, Hoechst DNA content imaging, 48 h; Potency, µM (doses to about 46.1 µM), for inactives: top-dose re-replication activation, usual class: activators; 340,000 tested, 1.8% active; AID 624297; also: potency is read from the fitted curve at half-maximal effect; % of control where 0% means no effect; nearly all actives have a fitted effect of over 55% in size
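Compounds, transferred as 23 nL by pin tool, were incubated with cells for 48 hr; DNA content per nucleus was then quantified by Hoechst staining and fluorescence plate imaging.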
Gal4-VP16 FLuc: Gal4-VP16 reporter inhibition counter-screen; Potency, µM (titrated, usually from 53.6 µM), inactives show top-dose activity, negative = inhibition, actives largely listed as inhibitors; 310,000 tested, 3.5% active; AID 2546; Drosophila S2 Gal4-VP16 UAS-luciferase, luminescence, 20 h;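 also: Gal4-VP16 expression switched on by copper sulfate through the metallothionein promoter; potency is read from the fitted curve at half-maximal effect; % is scaled to controls: 0 for no effect and ±100 for the full control effect; nearly all actives have a fitted effect of over 50% in size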
MCF10A rereplic: induces DNA re-replication in MCF 10a normal breast cells; MCF 10A DNA re-replication, Hoechst nuclear intensity, 48 h; Potency, µM (series often up to 46.1 µM), for inactives: top-dose activity, positive = re-replication, most hits filed as activators; 350,000 tested, 2.9% active; also: potency is read from the fitted curve at half-maximal effect; % of control where 0% means no effect; nearly all actives have a fitted effect of over 50% in size
IL1B secr inh: inflammasome signaling inhibition, IL-1 beta readout; 360,000 tested, 4.7% active; activity change, % at 57.5 µM; THP-1 LPS/ATP IL-1B secretion, AlphaLISA, 16 h; active compounds read low; in the data active = activity change below about -50%; inconclusive = mostly about -30% to -49%; also: % is scaled to controls: 0 for no effect and ±100 for the full control effect
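THP-1 cells pretreated 1 hr with compounds (up to 57.5 uM final), then stimulated with LPS (250 ng/mL final) plus ATP (1.25 mM final); secreted IL-1B measured by AlphaLISA after 16 hr, decreased signal indicating inhibition.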
RORgamma inh: inhibitors of mouse ROR gamma transcriptional activity; Potency, µM (highest dose often 53.6 µM), without a hit: at the highest dose activity change, negative = inhibition, usual class: inhibitors; AID 2551; Drosophila S2 Gal4-RORgamma UAS-luciferase reporter, 20 h; 310,000 tested, 5.4% active; also: potency is read from the fitted curve at half-maximal effect; % is scaled to controls: 0 for no effect and ±100 for the full control effect; nearly all actives have a fitted effect of over 60% in size
Target sequence (P51450 whole entry, looked up, the tested form may be a part): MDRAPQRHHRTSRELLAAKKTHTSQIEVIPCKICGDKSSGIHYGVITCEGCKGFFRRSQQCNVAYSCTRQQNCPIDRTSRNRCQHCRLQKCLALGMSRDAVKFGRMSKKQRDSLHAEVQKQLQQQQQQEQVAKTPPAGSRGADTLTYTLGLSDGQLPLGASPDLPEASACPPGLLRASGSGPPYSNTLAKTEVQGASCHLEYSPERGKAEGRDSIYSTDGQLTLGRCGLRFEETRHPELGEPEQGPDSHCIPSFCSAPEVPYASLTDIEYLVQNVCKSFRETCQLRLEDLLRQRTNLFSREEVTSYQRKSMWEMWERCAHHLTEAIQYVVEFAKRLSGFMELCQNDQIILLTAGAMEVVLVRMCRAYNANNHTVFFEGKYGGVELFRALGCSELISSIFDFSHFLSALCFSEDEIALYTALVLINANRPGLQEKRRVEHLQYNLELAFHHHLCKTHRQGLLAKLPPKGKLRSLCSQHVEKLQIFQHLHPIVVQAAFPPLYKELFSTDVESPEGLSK
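Stable Schneider cell line, Gal4 DNA-binding domain fused to ROR gamma, UAS-luciferase. Cmpd 1 hr RT → CuSO4 700 uM final → 20 hr RT → luciferase reagent 10 min → luminescence.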
The depositor's hits bear a star; ? = inconclusive; / = no result given; [ ] = dose if it differs, or a comment. Most compounds without a hit are left out; they make up all but 11% or so of the library. Unless noted, calls follow the shape of the dose curve; as a rule, active = well fitted curve in the direction sought with a large enough effect; inconclusive = small, poorly fitted or top-dose-only effect, or another doubt; inactive = no such curve, though single readings can be large; an effect the other way counts as inactive or inconclusive.

SMILES	SW480 rereplic	Gal4-VP16 FLuc	MCF10A rereplic	IL1B secr inh	RORgamma inh
C=CCC[C@H](Cc1ccc(F)cc1)C(=O)OC[C@H](Cc1c[nH]c2ccccc12)NC(=O)[C@@H](CC=C)CC(=O)N[C@H](CO)Cc1ccccc1	4%	/	?	?	/
O=S1(=O)c2ccc(Br)cc2N2CCC[C@@H]2CN1C1CC1	0%	/	?	19	/
Cc1cc(C(=O)N/N=C\c2cc(C(C)(C)C)c(O)c(C(C)(C)C)c2)n[nH]1	-3%	3.5µM*	?	-6	6.3µM*
c1ccc(-c2ccc(OCCCNC3CCCC3)cc2)cc1	?	0%	6.5µM*	/	-7%
C[C@@H]1CC[C@H](O)/C=C/C(=O)O[C@H](C)CC[C@H](O)/C=C/C(=O)O1	-2%	6.3µM*	3%	-4	?
Oc1ccc(C=NNC(=S)Nc2ccccc2)nc1	/	/	/	97	/
O=C(NNC(=S)Nc1ccc(Cl)cc1)c1ccccc1OC(F)F	?	?	17%	20	-39%
O=C(NC(NC(=S)Nc1ccc(Cl)cc1)C(Cl)(Cl)Cl)c1ccco1 (stereo not given)	?	-6%	?	-102*	?
CCOc1ccccc1NC(=S)NCCc1ccccc1	0%	5µM*	5%	1	1.3µM*
S=C(SSC(=S)N1CCOCC1)N1CCOCC1	/	/	/	17	/
COc1ccc(/C=N/NC(=O)c2ccc3c(c2)OCCO3)cc1[N+](=O)[O-]	-3%	-1%	-4%	-4	20%
CCCCNS(=O)(=O)c1ccc(NS(=O)(=O)c2c(C)cc(C)cc2C)cc1	?	-9%	4.6µM*	-1	-2%
CC1(C(=O)Nc2ccccc2)CCN1C(=O)C1(c2ccccc2)CC1 (stereo not given)	/	/	/	8	/
COCCNC(=O)C1(C)CCN(Cc2cccc(Oc3ccccc3)c2)C1 (stereo not given)	/	/	/	28	/
COc1ccc(S[C@@H](CCN2CC[C@H](NC(=O)OCc3ccccc3)CCC2=O)c2ccccc2)cc1	?	/	?	-53*	/
Cc1ccc(C)c(NC(=O)CN(C)C(=O)C2CCN(C(=O)Nc3ccccc3)CC2)c1	-43%	/	-31%	-16	/
COc1ccc2c(c1)c(CC(=O)Nc1nnc(C3CC3)s1)c(C)n2C(=O)c1ccc(Cl)cc1	?	-10%	10µM*	6	3%
CCc1nc2sc3c(c2c(=S)[nH]1)CC(C)(C)OC3	-8%	6.3µM*	7%	28	2µM*
COc1cccc(CNC(=O)c2ccc(C)c(NC3=NC4CS(=O)(=O)CC4S3)c2)c1 (stereo not given)	-2%	7%	17%	-2	-13%
O=C(COc1ccc(S(=O)(=O)N2CCOCC2)cc1Cl)NC1CCCCC1	3%	1%	2%	-14	21%
COc1ccc(C(=S)N2CCOCC2)cc1OC(=O)c1ccc([N+](=O)[O-])cc1	-31%	6%	-14%	-2	0%
COC(=O)C1=C(C)Nc2nnnn2C1c1cccnc1 (stereo not given)	1%	?	7%	12	-27%
Cc1ccc(C(=O)Nc2nc(-c3cc(Cl)sc3Cl)cs2)cc1	0%	15%	26µM*	24	3%
O=C(COc1ccccc1)NCc1ccccc1	-4%	7%	0%	20	33%
C#CCOCCOCCOCCNc1nc(N2CCOCC2)nc(N2CCN(C(=O)[C@H](CO)n3cc([C@@H](N)C(C)C)nn3)CC2)n1	17%[9.22 µM]	/	0%	2	/
SMILES	SW480 rereplic	Gal4-VP16 FLuc	MCF10A rereplic	IL1B secr inh	RORgamma inh
CCn1c2ccccc2c2cc(NC(=O)CN3CCCC3)ccc21	21%	4%	-2%	-69*	-11%
COc1cc([N+](=O)[O-])ccc1NC(=O)CCCOc1cccc(C)c1C	3%	?	0%	-20	20µM*
CCCCNc1nnc(SCC(=O)N2CCN(S(=O)(=O)c3ccc4ccccc4c3)CC2)s1	17%	6%	1%	-54*	17%
CCOc1cc(S(=O)(=O)N2CCCC2)ccc1Cl	0.73µM*	-3%	1µM*	-11	0%
Brc1cc(Br)c2nc(-c3ccc(N4CCOCC4)cc3)ccc2c1	8.2µM*	-6%	9.2µM*	-6	?
Cc1cc(F)ccc1S(=O)(=O)Nc1ccccc1C(=O)N1CCCC1	-28%	/	-5%	18	/
O=C(O)c1ccc(S(=O)(=O)N[C@H](Cc2ccc([N+](=O)[O-])cc2)C(=O)O)cc1	/	-4%	/	/	4%
COCCn1c(C)cc(C(=O)CN2C(=O)NC3(CCCCCCC3)C2=O)c1C	?	-4%	12µM*	10	?
C=CCn1c(SCC(=O)N(CCOC)c2c(N)n(CC(C)C)c(=O)[nH]c2=O)nc2ccccc21	0%	/	1%	16	/
COc1ccc(NC(=O)CNS(=O)(=O)c2ccc(Cl)cc2)cc1OC	18µM*	?	-12%	25	1%
O=C(C[C@H]1C(=O)N(CCc2ccccc2)C[C@@H]1c1ccccc1)Nc1ccccc1	/	/	/	34	/
O=C(c1cc(C(=O)NCCc2ccccc2)c(=O)n(CCc2ccccc2)c1)c1cc(Cl)ccc1O	8%	14µM*	12%	0	?
CN(C)c1ccccc1C(=O)c1ccccc1N(C)C	8.2µM*	?	4.1µM*	24	?
CCOC(=O)C1(Cc2ccccc2)CCCN(Cc2ccccn2)C1 (stereo not given)	-4%	-12%	7%	14	13µM*
COCc1cccc(-c2csc(C(NC(C)=O)c3cccc(OC)c3)n2)c1 (stereo not given)	/	/	/	10	/
CCOC(=O)CC1CCCCN1C(=O)c1cc(COc2cccc3cnccc23)on1 (stereo not given)	-31%	4µM*	?	-12	?
CCCCC(=O)c1ccc(O)cc1O	-1%	/	-16%	1	/
CC1CCC(NC(=O)CSc2nncn2C)CC1 (stereo not given)	-3%	/	1%	15	/
Cc1ccc2sc(NNC(=O)c3cc(-c4cccs4)nc4ccccc34)nc2c1C	-3%	18µM*	23%	/	4.5µM*
CCOC(=O)/C(=C\c1ccccc1)C(=O)c1cc(C(C)=O)c(Nc2ccccc2)s1	11%	?	20%	-101*	7.1µM*
COc1ccc(-c2cn3ccccc3n2)cc1	-5%	13µM*	-1%	6	6.3µM*
NCCCCN	/	5%	/	/	1%
